Source: PubChem BioAssay
Shown are actives, neighbours in structure and some others; about 3.5% of the full set was active somewhere.
BoNT-F LC inh = BoNT/F light chain protease inhibitors, primary screen, biochemical, flow cytometry, MLPCN library | Multiplex microsphere protease cleavage assay | actives 0.22% (n = 360,000) | inhibition, % at 10 µM; in the data active = inhibition above about 35%, passing the limit was not always enough; inconclusive = no clear call, values can overlap the other calls
Autofluor counter = counter-screen for toxin protease inhibitors: compound fluorescence; compound autofluorescence counterscreen, microsphere flow cytometry; hits give high values; fluorescence intensity (concentration not given with the values); actives 3.1% (n = 360,000); in the data active = fluorescence intensity above about 16000; inconclusive = no clear call, values can overlap the other calls
Anthrax LF prot = Bacillus anthracis LF protease inhibitors, primary screen, biochemical, multiplex microsphere, MLPCN library. inhibition, % at 10 µM. actives 0.12% (n = 360,000). multiplex microsphere protease cleavage assay
BoNT A protease = BoNT/A light chain protease inhibitors, primary screen, biochemical, flow cytometry, MLPCN library; AID 588499, 2011; Botulinum neurotoxin type A light chain protease (Clostridium botulinum A str. ATCC 3502); actives 0.17% (n = 360,000); inhibition, % at 10 µM; multiplex microsphere protease substrate cleavage
Of the large screens only hits and unclear results are named; the others gave an inactive call. Rule as the data show it, unless noted: active = inhibition above about 30%; inconclusive = no clear call, values can overlap the other calls; inactive = below that.

O=[N+]([O-])c1ccc(/C=N/n2c(COc3ccccc3)n[nH]c2=S)cc1	none
Cc1ccc(S(=O)(=O)N2C[C@@H]3CCCC[C@@H]3[C@@H](C)[C@H]2c2cn(Cc3ccccc3)c3ncccc23)cc1	none
COc1ccc(C(C(=O)NC2CCCC2)N(C(=O)c2snc(-c3ccc(F)cc3)c2N)c2ccc(OC)cc2)cc1 (stereo not given)	Autofluor counter 21490
COc1cc(CC(=O)N(C)CC(=O)Nc2ccc(Cl)c(C(F)(F)F)c2)cc(OC)c1OC	none
CC(=O)NCCn1c(SCc2ccccc2F)nc2ccccc2c1=O	none
CC(=O)NS(=O)(=O)c1ccc(NC(=O)NC2CCCCC2)cc1	Autofluor counter 23046
COc1ccccc1N1CCN(C(=O)C2CCC(Cn3c(=S)[nH]c4ccccc4c3=O)CC2)CC1 (stereo not given)	Autofluor counter 17156
Cc1cccc(C)c1-n1nnnc1SCSc1nnnn1-c1c(C)cccc1C	Autofluor counter 21580, BoNT A protease inconclusive
CC1CCN(C(=O)Cn2nnc(-c3ccccc3)n2)CC1	none
CCCCC(=O)NC(NC(=S)N1CCOCC1)C(Cl)(Cl)Cl (stereo not given)	Autofluor counter 23068, BoNT A protease inconclusive
O=C(O)/C=C1\NC(=O)c2ccccc21	none
NC(=O)c1ccsc1NC(=O)C1CCCN1S(=O)(=O)c1ccc(Cl)cc1 (stereo not given)	Autofluor counter 20384
Cn1c(SCc2nc3ccccc3c(=O)[nH]2)nc2ccccc21	none
COC(=O)CNC(=O)C1CCN(S(=O)(=O)c2cnc[nH]2)CC1	none
CCc1nnc(NC(=O)CCC(=O)N2CCN(c3cccc(Cl)c3)CC2)s1	none
CCOc1cc(C(=S)N2CCCCC2)ccc1OCC(=O)NCc1ccccc1	Autofluor counter 22179, BoNT A protease inconclusive
Cn1nnc(-c2ccc(OCc3ccccc3F)cc2)n1	Autofluor counter 23800
CCOc1ccc(C(=O)N2CCCC2)cc1OC	Autofluor counter 21510
COc1ccc(N(C(=O)c2snc(C(N)=O)c2N)C(C(=O)NC2CCCC2)c2ccc3ncccc3c2)cc1 (stereo not given)	none
Cc1ccc(S(=O)(=O)Nc2ccccc2C(N)=O)cc1	Autofluor counter 17497
Cc1ccc(NC(=O)CSc2nc(=O)cc(N)n2-c2ccccc2)cc1	none
O=C(CN1C(=O)c2ccccc2C1=O)NCc1ccncc1	Autofluor counter 20208
CCN(CC(=O)NC1CCS(=O)(=O)C1)S(=O)(=O)c1ccc(Br)cc1 (stereo not given)	none
COc1ccc(N2C(=O)CC(N3CCC(c4nc5ccccc5[nH]4)CC3)C2=O)cc1 (stereo not given)	Autofluor counter 22767, BoNT A protease inconclusive
O=C(OCC(F)(F)C(F)F)c1ccccc1C(=O)Oc1ccc(F)cc1F	Autofluor counter 20051, BoNT A protease inconclusive
COc1ccc(C2=NOC(C(=O)N3CCOCC3)C2)cc1OC (stereo not given)	Autofluor counter 23787
Cc1cc(=O)[nH]c(S/C=C/c2ccccc2)n1	Autofluor counter 20598
CN(CC(=O)NC1CCCCC1)S(=O)(=O)c1ccc(Cl)cc1	none
CN1/C(=C\C(=S)NC(=O)c2cccc(Br)c2)C(C)(C)c2ccccc21	BoNT A protease 42
Nc1ccn([C@@H]2O[C@H](C(=O)N[C@H](CO)c3ccccc3)[C@@H](O)[C@H]2O)c(=O)n1	none
FC(F)(F)c1cccc(NC(=S)NCCc2ccccn2)c1	Autofluor counter 21974
Cc1nc(NCc2ccco2)c2c(C)c(C)sc2n1	Autofluor counter 16784
CN1C(=O)[C@H]2[C@@H](/C=C/c3ccccc3)N3C(=O)CN(Cc4ccc(-c5ccccc5)cc4)C(=O)[C@@]3(Cc3ccccc3)[C@H]2C1=O	none
Cc1ccccc1Oc1ncnc2sccc12	Autofluor counter 18377
CC1CC(C)CN(C(=O)COC(=O)c2ccc3ccccc3n2)C1 (stereo not given)	none
C=CCn1c(O)c(C(C)=NCc2cc(OC)cc(OC)c2)c(=O)[nH]c1=O	BoNT-F LC inh inconclusive
COc1ccc(C(=O)NC(=S)NCc2ccc(-c3nc4ccccc4o3)cc2)cc1OC	Autofluor counter 21219, BoNT A protease inconclusive
Cc1ccc(S(=O)(=O)N2CCCCC2)cc1C(=O)NCCN1CCOCC1	none
Cc1ccc(Cl)cc1NC(=O)c1ocnc1C	none
CCc1ccc(N2CSC3=C(C#N)C(c4cccs4)CC(=O)N3C2)cc1 (stereo not given)	Autofluor counter 25679
CCCCN1C(=O)C(CC(=O)NCc2ccco2)CC(C(=O)N2CCCCCC2)=C1C (stereo not given)	none
Cn1sc(NC(=O)c2ccccc2Cl)nc1=O	Autofluor counter 24069
